LGR2 antag: inhibitors of bursicon-induced Drosophila LGR2 receptor cAMP signaling; AID 720647; HEK293 LGR2, CRE-luciferase, bursicon-stimulated, 4 h; inhibition, % at 9.99 µM; 380,000 tested, 0.35% active;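 active = drop in luminescence signal, shown as inhibition above about 50% in the replicate tests, limit read from the data, passing the limit was not always enough; inconclusive = probably only some replicates passing the limit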;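 also: agonist challenge used bursicon conditioned medium at about half maximal strength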
HIF-2a block: blocks HIF-2a reporter activity | 786-0 RCC cells HIF-2a reporter, luciferase luminescence, overnight | inhibition, % at 18.8 µM | 360,000 tested, 0.72% active | AID 624352;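 active = inhibition of the luminescence signal of 40% or more relative to plate controls, in a single-dose primary screen at 18.75 µM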
TWEAK Fn14 block: blocks TWEAK-Fn14 interaction in a reporter cell assay. TWEAK-stimulated Fn14 reporter cells, luciferase luminescence, 8 h. 360,000 tested, 2% active. inhibition, % at 10 µM; in the data active = inhibition above about 50%
hiPSC survival: hiPSC single-cell survival enhancement. AID 602274. ATPlite luminescence; 100% = ROCK inhibitor wells, 0% = DMSO. survival enhancement, % at 20 µM. 360,000 tested, 0.044% active; in the data active = survival enhancement above about 18%;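 also: cells exposed to compounds for 16 hours before the ATP read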
CF NFkB block: inhibitors of cystic fibrosis induced NF-kB; KKLEB NF-kB-GFP reporter, PAF-induced, GFP fluorescence overnight; inhibition, % at 5 µM; AID 588850; 360,000 tested, 0.86% active;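 active = at least 50% inhibition at 5 µM, scaled per plate between neutral and stimulator controls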;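 also: PAF is a Pseudomonas aeruginosa culture filtrate used as stimulus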
KKLEB tox: counter-screen for CF NF-kB inhibitors: cytotoxicity; KKLEB CF airway cells viability, ATPlite luminescence, overnight; hits give low values; cells stimulated with P. aeruginosa culture filtrate; activity change (cytotoxicity), % at 5 µM; 360,000 tested, 0.36% active; AID 602141;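 active = corrected activity change at or below -50% at 5 µM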
CF NFkB inh conf: CF NF-kB inhibition confirmation, single concentration | shares compounds with CF NFkB block | KKLEB CF airway cells, PAF-induced NF-kB-GFP fluorescence, overnight | inhibition, % at 5 µM | 1,300 tested, 64% active; in the data active = inhibition above about 40%;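 also: stimulus PAF is a Pseudomonas aeruginosa filtrate and not platelet activating factor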
A number is an active result; . = inactive; ? = inconclusive; / = no result shown. Shown are actives, neighbours in structure and some others; about 2.3% of the full set was active somewhere.

SMILES	LGR2 antag	HIF-2a block	TWEAK Fn14 block	hiPSC survival	CF NFkB block	KKLEB tox	CF NFkB inh conf
CC(C)C(=O)Nc1ccc2c(c1)C(=O)N(C)[C@H]1CC[C@@H](CC(=O)NCc3ccc(F)cc3)O[C@H]1CO2	.	/	/	/	/	/	/
CN(C)c1ccc(C(C[N+](=O)[O-])c2c(N)n(C)c(=O)n(C)c2=O)c(F)c1C#N (stereo not drawn)	.	.	.	.	.	.	/
Cc1noc(C)c1NC(=O)Nc1cccc2c1O[C@H](CN(C)C)[C@@H](C)CN([C@H](C)CO)C2=O	.	/	/	/	/	/	/
CC1Sc2ccc(Cl)cc2-c2nc(N)ncc21 (stereo not drawn)	.	.	.	.	66	.	77
C=C(C)[C@@H]1CC[C@]2(C(=O)O)CC[C@]3(C)[C@H](CC[C@@H]4[C@@]5(C)CC[C@H](O)C(C)(C)[C@@H]5CC[C@]43C)[C@@H]12	/	.	.	.	70	.	56
C[C@H](CO)N1C[C@H](C)[C@H](CN(C)Cc2ccccc2)OCc2cnnn2CCCC1=O	.	/	/	/	/	/	/
COc1ccc(/C=N/NC(=O)c2[nH]c3ccc(Br)cc3c2-c2ccccc2)cc1	.	.	.	.	81	.	81
O=C(N/N=C/c1ccccc1Cl)c1[nH]c2ccc(Br)cc2c1-c1ccccc1	.	.	.	.	63	.	76
COc1ccc(NC(=O)Nc2ccc3c(c2)C(=O)N([C@H](C)CO)C[C@@H](C)[C@H](CN(C)S(=O)(=O)c2ccc(F)cc2)OCCCC[C@H](C)O3)cc1	.	/	/	/	/	/	/
CCOC(=O)N1C(=O)[C@](c2ccc(Cl)cc2)(C(C)C)N1C(=O)OCC	.	.	.	.	51	.	.
COc1ccccc1N(Cc1ccccc1)S(=O)(=O)c1cccc(C(=O)Nc2ccccn2)c1	.	.	.	.	.	.	/
CC(C)NC(=O)N[C@@H]1CC[C@H](CC(=O)N2CCCCC2)O[C@H]1CO	.	/	/	/	/	/	/
O=C(COC(=O)c1c2c(nc3ccccc13)/C(=C/c1ccco1)CC2)NC1CCCC1	.	.	.	.	.	.	/
COc1cc(NC(=O)Nc2ccccc2OC)c(OC)cc1NC(=O)CN1CCCCC1	/	.	.	.	.	.	/
CC(=O)Oc1ccc(N(C(C)=O)S(=O)(=O)c2cccs2)c2ccccc12	/	.	.	.	56	.	67
O=C(CSc1nc2ccccc2[nH]1)N1CCN(c2ccc(F)cc2)CC1	/	.	.	.	.	.	/
Cc1ccc(S(=O)(=O)N(C)C[C@H]2Oc3ccc(N(C)C)cc3CC(=O)N([C@H](C)CO)C[C@@H]2C)cc1	.	/	/	/	/	/	/
C[C@@H]1C[C@H]2[C@@H]3CCC4=CC(=O)C=C[C@]4(C)[C@@]3(Cl)[C@@H](O)C[C@]2(C)[C@@]1(OC(=O)c1ccco1)C(=O)CCl	/	.	.	.	89	.	.
Cc1nn(C)cc1NC(=O)C[C@H]1CC[C@@H]2[C@H](COc3ccc(NC(=O)NC(C)C)cc3C(=O)N2C)O1	.	/	/	/	/	/	/
C[C@H](CO)N1C[C@H](C)[C@H](CN(C)S(=O)(=O)c2ccc(Cl)cc2)OCc2ccccc2-c2c(n(C)c3ccccc23)C1=O	.	.	62	.	86	.	.
CO[C@H]1CN(C)C(=O)c2cc(C#N)ccc2OCC[C@@H]2CC[C@@H](OC)[C@H](CN(C)C(=O)[C@H]1C)O2	.	/	/	/	/	/	/
CCn1c(=O)cc(C(=O)OC)sc1=Nc1ccc(F)c(F)c1	?	.	.	.	50	.	.
CCOc1ccccc1NC(=S)Nc1ccc2cn[nH]c2c1	.	.	.	.	58	.	67
O=c1c2cc(F)ccc2sn1-c1ccccc1Cl	.	.	.	.	51	.	.
CN(c1cccc(Cl)c1)S(=O)(=O)c1cccc(C(=O)Nc2nc3ccccc3[nH]2)c1	?	.	74	.	80	.	47
SMILES	LGR2 antag	HIF-2a block	TWEAK Fn14 block	hiPSC survival	CF NFkB block	KKLEB tox	CF NFkB inh conf
COc1ccccc1/C=C/c1nc2ccccc2c(=O)o1	.	.	.	.	.	.	/
Cc1cccc(N2CCN(C(=O)c3[nH]c(C(F)(F)F)nc3-c3ccccc3)CC2)c1C	/	.	.	.	50	.	87
CC(C)NC(=O)N(C)C[C@@H]1Oc2c(NC(=O)CCCCCC(=O)Nc3ccccc3N)cccc2C(=O)N([C@@H](C)CO)C[C@H]1C	.	/	/	/	/	/	/
CC(C)NC(=O)N(C)C[C@@H]1Oc2ccc(NC(=O)c3ccncc3)cc2CC(=O)N([C@H](C)CO)C[C@H]1C	.	/	/	/	/	/	/
COc1ccc(S(=O)(=O)N(C)C[C@H]2Oc3c(NS(=O)(=O)c4cccs4)cccc3C(=O)N([C@@H](C)CO)C[C@@H]2C)cc1	.	/	/	/	/	/	/
O=C(Cc1ccccn1)N[C@@H]1CC[C@@H](CCn2cc(-c3ccccc3)nn2)O[C@@H]1CO	.	/	/	/	/	/	/
Cc1nc2c(=O)n(C)c(=O)n(C)c2nc1Cl	.	.	50	.	75	.	.
CC1CC2C3CCC4=CC(=O)C=CC4(C)[C@@]3(Cl)C(O)CC2(C)C1(O)C(=O)CO (stereo partly drawn)	.	.	.	.	66	.	.
Cc1noc(C)c1S(=O)(=O)N(C)C[C@H]1OCCCC[C@H](C)Oc2ccc(NS(=O)(=O)c3ccc(Cl)cc3)cc2C(=O)N([C@H](C)CO)C[C@@H]1C	.	/	/	/	/	/	/
CCOCCCNC(=O)c1cc2c(s1)-c1ccccc1SC2	.	.	.	.	.	.	/
Cc1cccc(-n2c(SCc3ccc([N+](=O)[O-])cc3)nnc2-c2c[nH]c3ccccc23)c1	.	.	.	.	51	.	.
COc1ccc(Nc2nccc(-c3cccc(N)c3)n2)cc1	.	.	76	.	71	.	94
CO[C@@H]1CN(C)C(=O)c2cc(NC(C)=O)ccc2OC[C@H](C)N(CC2CC2)C[C@H]1C	.	/	/	/	/	/	/
CN(C)c1ccc(-c2nn3c(-c4ccccc4Cl)nnc3s2)cc1	/	.	.	.	54	.	68
CN1CCC(OC(=O)c2cc3cc(Cl)cc(Cl)c3oc2=O)CC1	.	.	77	.	54	.	82
CC1=Nc2ccccc2/C1=C/c1c(C)[nH]c2ccccc12	/	.	.	.	53	.	.
Cc1ccc(S(=O)(=O)N(C)C[C@H]2Oc3c(NC(=O)c4cc(C)nn4C)cccc3C(=O)N([C@H](C)CO)C[C@@H]2C)cc1	.	/	/	/	/	/	/
C[C@H]1CN([C@@H](C)CO)S(=O)(=O)c2ccc(C3=CCCC3)cc2O[C@H]1CN(C)Cc1ccccc1	.	/	/	/	/	/	/
COc1cc(/C=N/NC(=O)Nc2cccc3nsnc23)cc(OC)c1OC	/	.	.	.	64	.	77
Cc1ccc(S(=O)(=O)N(C)C[C@@H]2Oc3ccc(NC(=O)CCC(F)(F)F)cc3CC(=O)N([C@@H](C)CO)C[C@@H]2C)cc1	.	.	.	.	53	.	43
CC=Cc1ccc2n(c1=O)C[C@@H]1[C@@H](CO)[C@H](C(=O)NCCC)N(CCC(F)(F)F)[C@H]21 (mixture of isomers)	.	/	/	/	/	/	/
C[C@@H]1CN([C@@H](C)CO)C(=O)Cc2cc(NC(=O)Cc3ccccc3)ccc2O[C@@H]1CN(C)S(C)(=O)=O	.	/	/	/	/	/	/

Screens: PubChem, several laboratories
